Rows were chosen to be rich in hits. Some 4.4% of all compounds tested hit in one or more screens of this group.
PfHsp90 yeast 2: reduces growth (ATP signal) of yeast expressing P. falciparum Hsp90; actives 0.32% (n = 310,000); inhibition, % at 9.4 µM; S. cerevisiae expressing PfHsp90, BacTiter-Glo ATP, 48 h; yeast lacking PDR1 and PDR3 efflux regulators;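 active = every replicate shows inhibition above about 80%, whatever the replicate mean, limit read from the data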;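 note: 0% = DMSO neutral controls and 100% = 20 µM radicicol positive controls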
tim10-1 inh: growth inhibitors of tim10-1 mutant yeast; S. cerevisiae tim10-1 ts strain growth, BacTiter-Glo, 24 h; inhibition, % at 20 µM; actives 2.2% (n = 330,000); AID 463190;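 active = inhibition of at least 40%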;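 note: mutant grown at 25 °C; 0% = DMSO wells with yeast and 100% = wells holding no yeast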
tim23-1 inh: inhibits growth of tim23-1 mutant yeast; actives 1.3% (n = 330,000); S. cerevisiae tim23-1 growth, BacTiter-Glo luminescence, 24 h; inhibition, % at 20 µM;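 active = growth inhibition of the mutant yeast at or above 50%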;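 note: temperature-sensitive mutant grown at 25 °C; plate controls were DMSO-treated mutant yeast for no effect and medium wells lacking yeast for full effect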
TIM10 inh: growth inhibitors of TIM10 yeast strain; S. cerevisiae TIM10 strain growth, BacTiter-Glo luminescence, 24 h; inhibition, % at 10 µM; actives 1.4% (n = 330,000); AID 463195;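 active = inhibition of 40% or more at the single tested concentration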;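 note: wild-type TIM10 isogenic control strain grown at permissive 25 °C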
SKKanGAS inh: blocks kanamycin growth of S. pyogenes SKKanGAS strain | BacTiter-Glo, 6 h | inhibition, % at 7.5 µM | actives 1.3% (n = 300,000);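 active = mean replicate score, as percent of positive control median, at least 50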;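 note: strain carries kanamycin resistance gene driven by streptokinase promoter and grows in 40 µg/ml kanamycin; loss of luminescence reflects streptokinase promoter inhibition or plain growth inhibition; 0% = median of DMSO wells and 100% = positive control at its reference dose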
tim10-1 conf: tim10-1 yeast growth inhibition, confirmed | shares compounds with tim10-1 inh | S. cerevisiae tim10-1 ts strain growth, BacTiter-Glo, 24 h | inhibition, % at 20 µM | actives 56% (n = 7,400) | AID 463213;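 active = inhibition of yeast growth at or above a set limit in either of two repeat tests at 20 µM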;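 note: tim10-1 mutant grown at permissive 25 °C to find synthetic lethal compounds; 0% = DMSO yeast wells and 100% = medium wells without yeast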
tim10 confirm: confirmation of TIM10 yeast growth inhibitors; shares compounds with TIM10 inh; S. cerevisiae tim10 strain growth, BacTiter-Glo luminescence, 24 h; inhibition, % at 10 µM; actives 63% (n = 4,600); AID 463215;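 active = inhibition of yeast growth at or above a set limit in either of two replicates at 10 µM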;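 note: this counterscreen used the strain with wild-type TIM10; 0% = yeast with DMSO and 100% = medium wells lacking yeast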
tim23-1 confirm: tim23-1 yeast growth inhibition, confirmed; inhibition, % at 20 µM; shares compounds with tim23-1 inh; S. cerevisiae tim23-1 growth, BacTiter-Glo luminescence, 24 h; actives 83% (n = 4,400);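 active = inhibition above about 39% in either of two replicate wells at 20 µM, limit read from the data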;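 note: temperature-sensitive tim23-1 mutant grown at 25 °C; 0% = DMSO wells with yeast and 100% = medium wells without yeast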
Active calls of the source: *; x = not tested or not shown.

SMILES	PfHsp90 yeast 2	tim10-1 inh	tim23-1 inh	TIM10 inh	SKKanGAS inh	tim10-1 conf	tim23-1 confirm	others
Cc1ccc2nsnc2c1NC(=O)COc1ccccc1	-0.2	-4.6	2.3	-24.8	0.0	x	x
Cc1oc2c(c1C(=O)N1CCC(C)CC1)C(=O)c1ccccc1C2=O	x	52.2*	73.7*	44.8*	14.2	42.8*	66.8*	tim10 confirm=39.5*
Cc1ccc(NC(=O)C(=O)C2C(=O)Nc3ccccc32)cc1 (stereo unspecified)	11.0	-9.7	3.5	6.2	-3.5	x	x
CSc1ncccc1C(=O)N1CCN(S(=O)(=O)c2ccc3c(c2)OCCO3)CC1	x	11.9	15.1	9.5	x	x	x
C=CCn1c(COc2ccc(Cl)cc2)nnc1SCC(=O)N/N=C/c1cccc(O)c1	-1.5	-8.3	-2.5	-8.0	5.6	x	x
CCCCNC(=S)NC(=O)c1ccc([N+](=O)[O-])cc1	x	51.6*	53.4*	27.4	0.9	30.1	52.7*
Cc1ccncc1CNC(=O)c1ccccc1	-12.2	x	x	x	x	x	x
Cc1cccc(CS(=O)(=O)c2nnc([C@H](Cc3ccccc3)NC(=O)OC(C)(C)C)o2)c1	111.9*	68.9*	55.1*	54.0*	78.8*	50.6*	60.5*	tim10 confirm=51.8*
CCCCCNS(=O)(=O)c1cc2c3c(c1)CCC(=O)N3CCC2	22.3	-2.1	-8.3	-1.9	-1.0	x	x
CCC1CCCCN1S(=O)(=O)c1ccc(NC(=O)c2cccs2)cc1 (stereo unspecified)	-39.0	72.2*	72.0*	64.3*	2.4	64.6*	78.5*	tim10 confirm=67.8*
Cc1ccc(-c2nnc(N3CCN(C(=O)c4cccs4)CC3)c3ccccc23)cc1	-5.8	54.7*	69.1*	29.5	30.0	49.9*	59.0*
CN(N)c1nc(-c2ccccc2)cc(-c2ccccc2)n1	0.9	44.3*	56.2*	49.5*	43.8	39.3*	54.3*	tim10 confirm=43.2*
COc1ccc(C23CC4CC(CC(C(=O)O)(C4)C2)C3)c(F)c1	-14.1	3.8	29.9	18.4	-4.2	x	x
FC(F)(F)c1cnc(Oc2cccc3ccccc23)c(Cl)c1	7.9	15.5	16.6	5.8	-3.0	x	x
CCn1c(SCc2nc(-c3ccccc3)no2)nnc1-c1ccco1	18.0	21.6	5.1	-0.7	-13.5	x	x
Oc1c(Br)cc(Br)cc1C=NCc1ccccc1	95.8*	55.3*	84.9*	58.6*	27.6	39.5*	90.1*	tim10 confirm=32.6*
COc1ccc(C)cc1S(=O)(=O)N1CCCC(C(=O)N2CCN(c3ccccc3F)CC2)C1 (stereo unspecified)	-2.3	18.8	25.1	-0.4	-4.4	x	x
Cc1nc2ccc(Br)cc2c(-c2ccccc2)c1C(=O)O	-1.4	-3.5	-0.1	-0.6	1.7	x	x
O=C(CNC(=O)c1ccc(S(=O)(=O)N2CCCC2)cc1)N/N=C/c1ccco1	5.8	-5.3	15.5	-11.3	-10.3	x	x
Cc1cccc(/C(N)=N/OC(=O)c2cccc3ccccc23)c1	x	63.7*	81.6*	86.7*	6.0	54.5*	47.2*	tim10 confirm=84.8*
CC(C)CNC(=S)NC(=O)c1ccc([N+](=O)[O-])cc1	-31.7	40.0	52.7*	25.8	-3.0	32.1*	42.5*
COc1cccc(C(=O)Oc2c(CN3CCOCC3)cc(Cl)c3cccnc23)c1	x	43.1*	50.7*	44.2*	7.8	33.5*	47.8*	tim10 confirm=25.0
O=C(COc1cccc(NC(=O)c2ccco2)c1)c1ccc(F)cc1	39.2	41.9*	55.1*	47.2*	x	32.2*	70.9*	tim10 confirm=48.0*
O=[N+]([O-])c1cccc(-c2nc(-c3cccs3)c(-c3cccs3)[nH]2)c1	-16.8	28.3	14.4	37.9	3.1	x	x
O=C(N/N=C/c1ccccn1)c1ccc(Br)cc1	24.5	-12.8	-37.8	3.0	-2.6	x	x
CCC[n+]1c2ccccc2cc2ccccc21	-15.4	68.0*	56.1*	66.5*	-6.0	65.5*	60.2*	tim10 confirm=61.5*
CCOC(=O)c1[nH]c(C=O)c(C(=O)OCC)c1C	-12.4	59.9*	76.3*	67.3*	0.7	50.0*	79.9*	tim10 confirm=54.8*
COC(C/C=C\[C@@H](O)[C@@H](C)OCc1ccccc1)OC	x	-1.6	18.7	-4.3	-1.9	x	x

Bioassay records as filed in PubChem.
